FLuc inh: Photinus pyralis luciferase inhibition; purified P. pyralis luciferase, luminescence, biochemical; 76,000 tested, 2.5% active; P08659; Potency, µM (top dose mostly 115 µM), actives largely listed as inhibitors; further: nearly all actives have a fitted effect of over 65% in size
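Inhibitors were tested against purified firefly luciferase in a biochemical, low-substrate format (both substrates at 10uM) and luminescence measured with a CCD imager.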
NPR1 antag: human Npr1 receptor antagonism; HEK293 hNpr1 GloSensor cGMP, ANP-stimulated luminescence; Potency, µM (series often up to 46.3 µM), without a hit: at the top dose activity change, negative = inhibition, most hits filed as inhibitors; P16066; 76,000 tested, 1.6% active; calls by dose curve; further: nearly all actives have a fitted effect of over 60% in size
Target sequence (P16066 whole entry, looked up): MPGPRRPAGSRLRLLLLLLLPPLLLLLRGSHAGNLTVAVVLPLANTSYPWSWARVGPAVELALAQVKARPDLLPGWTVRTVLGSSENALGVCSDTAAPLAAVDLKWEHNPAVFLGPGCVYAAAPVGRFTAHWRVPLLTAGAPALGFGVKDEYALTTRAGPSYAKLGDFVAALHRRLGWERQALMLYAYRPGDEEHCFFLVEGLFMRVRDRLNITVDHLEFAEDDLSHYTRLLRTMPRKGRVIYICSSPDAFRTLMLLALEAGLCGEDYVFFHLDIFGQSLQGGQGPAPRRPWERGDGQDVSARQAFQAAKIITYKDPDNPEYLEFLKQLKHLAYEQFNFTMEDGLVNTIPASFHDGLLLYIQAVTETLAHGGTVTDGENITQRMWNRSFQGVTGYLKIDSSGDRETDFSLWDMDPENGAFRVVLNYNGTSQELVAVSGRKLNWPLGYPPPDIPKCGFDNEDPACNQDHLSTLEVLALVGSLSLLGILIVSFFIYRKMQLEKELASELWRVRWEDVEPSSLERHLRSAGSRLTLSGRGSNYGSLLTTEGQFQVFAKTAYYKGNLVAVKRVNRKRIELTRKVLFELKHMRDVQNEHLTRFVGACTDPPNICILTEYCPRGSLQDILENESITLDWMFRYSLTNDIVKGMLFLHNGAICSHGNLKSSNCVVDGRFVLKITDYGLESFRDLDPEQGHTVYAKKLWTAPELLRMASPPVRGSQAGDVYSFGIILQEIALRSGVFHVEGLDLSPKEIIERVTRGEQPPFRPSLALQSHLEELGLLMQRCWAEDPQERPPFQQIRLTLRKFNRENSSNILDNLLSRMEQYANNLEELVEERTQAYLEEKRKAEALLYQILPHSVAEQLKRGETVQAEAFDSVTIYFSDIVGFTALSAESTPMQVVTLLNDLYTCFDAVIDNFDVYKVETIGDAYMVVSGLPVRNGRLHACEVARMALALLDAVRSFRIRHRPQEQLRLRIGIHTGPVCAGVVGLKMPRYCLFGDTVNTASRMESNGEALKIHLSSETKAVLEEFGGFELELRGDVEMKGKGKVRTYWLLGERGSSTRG
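HEK293 cells stably expressing human Npr1 and cGMP GloSensor pGS-40F, loaded 2 h with 2% GloSensor reagent, given compound 30 min at room temperature. Luminescence read before and 20 min after 0.1 nM hNppA.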
HEK cytotox: cytotoxic compounds in HEK 293 cells; AID 1345083; HEK 293 viability, ATP luminescence (CellTiter-Glo), 48-72 h; Potency, µM (top dose mostly 115 µM), for the others: top-dose activity change, negative = cytotoxicity, actives largely listed as inhibitors; 94,000 tested, 6.6% active; further: nearly all actives have a fitted effect of over 60% in size
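Read-out: CellTiter-Glo ATP luminescence. Cells: HEK 293, 250 cells/well. Exposure: 48 or 72 hr, 37 degree Celsius.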
3T3 cytotox: NIH 3T3 cell cytotoxicity; Potency, µM (doses to about 96.7 µM), without a hit: top-dose activity change, negative = cytotoxicity, usual class: inhibitors; 94,000 tested, 4.3% active; NIH 3T3 viability, CellTiter-Glo ATP luminescence, 48-72 h; further: nearly all actives have a fitted effect of over 55% in size
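Viability of NIH 3T3 cells after 48 or 72 hr compound treatment at 37 °C was assessed by CellTiter-Glo, with luminescence imaged following a 10 min room-temperature step.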
* hit, by the source's call; i = inactive; u = inconclusive; x = no result shown; [ ] = remark or other dose. In the library only some 11% were active in any assay of this set; here they are far more common. Unless noted, the call rests on the fitted dose curve; in most records, active means well fitted curve in the direction sought with a large enough effect; inconclusive means small, poorly fitted or top-dose-only effect, or another doubt; inactive means no such curve, though single readings can be large; an effect the other way counts as inactive or inconclusive. On the % scale 0 is the no-effect control and ±100 the full control effect; potency means the concentration at half of the fitted maximal effect.

SMILES	FLuc inh	NPR1 antag	HEK cytotox	3T3 cytotox
CC(=O)Nc1ccc(CN2CCc3nc(C(C)C)nc(-c4ccc(Cl)cc4)c3CC2)cc1	x	x	u	-27.3%
Cc1ccc(NC(=O)c2ccc3c(c2)N(C)C2CCCCN2C3=O)cc1C (centres undefined)	39.8µM*	-3.3%	u	u
COc1ccccc1-c1cnc(Nc2ccc3c(c2)OCCO3)c2c1CCO2	14.1µM*	u	u	-26.6%[138 µM]
Cc1noc(C)c1CC(=O)NC1CCCc2c1[nH]c1c(Cl)cccc21 (centres undefined)	i	-11.0%	u	20µM*
O=C(c1ccc2c(c1)OCO2)N1CCCC(n2cc(-c3nc(-c4ccccc4)no3)nn2)C1 (centres undefined)	u	11.2µM*	u	u
CCOc1cccc2c1OC[C@@H]1CN(CCC#N)C(=O)CCN(C(=O)COc3ccccc3)[C@H]21	x	x	-24.2%	u
O=C(c1ccc(F)cc1)N1CCN(C(=O)c2cccc(-c3ccccn3)c2)CC1	x	x	u	-34.2%
COCCN1Cc2ccc(NCC(C)C)nc2C(C)(C(=O)Nc2ccccc2)C1 (centres undefined)	i	-12.2%[70.6 µM]	u	u
COc1ccc(C(=O)NC2CCN(c3cnn(CC4CC4)c(=O)c3)CC2)cc1	i	-1.4%	4.4%	-4.6%
Cc1nn(-c2ccccc2)c2c1C(C(C)C)N(C1CCCN(C(=O)C(C)(C)C)C1)C2=O (centres undefined)	x	x	u	-5.3%
O=C(NCCn1ccn2nc(-c3ccc(F)cc3)cc2c1=O)c1c(F)cccc1Cl	i	2.1%	31.6µM*	u
Cc1cc(N2CCC(NCc3nc[nH]c3C)CC2)nc(-c2ccccc2O)n1	i	-2.1%	u	35.5µM*
O=C(N1CCCC(n2cc(-c3nc(-c4ccccc4)no3)nn2)C1)C1(c2ccccc2)CC1 (centres undefined)	u	14.1µM*	44.7µM*	u
Cc1ccc(C(=O)N2CCCC(N3C(=O)c4c(c(C)nn4-c4ccccc4)C3C(C)C)C2)cc1 (centres undefined)	x	x	44.7µM*	u
O=C(NCc1ccc(F)cc1)[C@@H]1COCC(=O)N1Cc1ccc(F)cc1	x	x	1.5%	-27.9%
CCOc1ccccc1CN1CCC2(CCN(C(=O)Nc3ccc(Cl)cc3)CC2)Oc2ccccc21	u	-5.7%	u	u
O=C(c1ccn(C(F)F)n1)N1CCc2nc(-c3ccc(Cl)cc3)[nH]c2C1	u	-0.3%	89.1µM*	u
O=C(NCCc1cccnc1)c1ccc(-c2nnc3ccc(NC(=O)C4CCC4)cn23)cc1	i	-1.0%	u	35.5µM*
CCCN1CCCCC12Cc1ccccc1CN(C(=O)c1c(C)noc1C)C2 (centres undefined)	x	x	u	31.6µM*
CC(C)(Oc1nn(Cc2cccc(Cl)c2)c2ccccc12)C(=O)NCC[S+](C)(=O)[O-]	i	u	u	u
Cc1nnc2ccc(N3CCCN(C(=O)C(C)C)CC3)nn12	x	x	2.8%[172 µM]	-12.4%[138 µM]
Cc1noc(C)c1C(=O)NC1CCCN(c2ccc3nnc(C4CC4)n3n2)C1 (centres undefined)	x	x	i	-1.3%
Cc1ccccc1C(=O)N1CCC(N2C(=O)c3c(c(C)nn3-c3ccccc3)C2C)C1 (centres undefined)	x	x	44.7µM*	u
Cc1nc2n(c1C(=O)Nc1cccc(Cl)c1C)CCC(Nc1ccc(F)cc1)C2 (centres undefined)	i	-0.8%[70.6 µM]	89.1µM*	u
COc1ccccc1CN1CCOc2cc([S+](=O)([O-])N(C)C)ccc2C1	i	-6.6%[70.6 µM]	89.1µM*	u
SMILES	FLuc inh	NPR1 antag	HEK cytotox	3T3 cytotox
CC(=O)Nc1ccc(CN2C[C@H](O)C[C@H]2c2nc(-c3ccc(OC(F)(F)F)cc3)no2)cc1	u	-25.6%	u	u
Cc1ccc([S+](=O)([O-])N2CCC(C(=O)N3CCCC(c4nc5ncccc5[nH]4)C3)CC2)cc1 (centres undefined)	x	x	28.2µM*	u
Cc1nn(C)c(C)c1CCN(C)C(=O)C1CCCCC(=O)N1 (centres undefined)	i	-3.0%	-0.4%	i
O=C(c1ccc(C(F)(F)F)cc1)N1CCC2(CC1)CNc1ccccc1[S+](=O)([O-])N2	i	-4.0%	50.1µM*	-11.9%
O=C1Cc2c(-c3ccccc3OCc3ccccc3)n[nH]c2CN1Cc1ccccc1	i	-21.2%[70.6 µM]	50.1µM*	u
O=C(COc1ccccc1)NC1CCCc2c1[nH]c1ccccc21 (centres undefined)	i	-4.2%	u	u
Cc1noc(C)c1-c1cc(-c2cccc(CO)c2)cn2cncc12	i	2.0%[70.6 µM]	u	u
CN1CCC(Cn2ccc3c(N4CCOCC4)nc(-c4cccc(N[S+](C)(=O)[O-])c4)cc32)CC1	i	0.2%	u	u
COc1cccc(CN2Cc3nc(-c4cccc(O)c4)ccc3OCC2=O)c1	i	-21.7%[70.6 µM]	100µM*	u
COc1ccccc1C(=O)N1CCCn2nc(C)c(-c3ccccc3C(C)C)c21	i	-1.6%[70.6 µM]	89.1µM*	u
COC1C(=O)N(c2cccc(F)c2)C12CCN(C(=O)c1ccncc1)CC2 (centres undefined)	i	-6.3%	-7.8%	-12.0%
CN1c2ncccc2CN(Cc2ccccc2O)CC[C@H]1CO	i	-0.2%[70.6 µM]	0.6%[172 µM]	-9.9%[138 µM]
Cc1nn(-c2ccccc2)c2c1C(C(C)C)N(C1CCN(C(=O)c3ccc(C(F)(F)F)cc3)CC1)C2=O (centres undefined)	x	x	3.4%	-0.5%
CC(C)NC(=O)c1cc(-c2ccc(Cl)nc2)nc2c1cnn2C	x	x	u	22.4µM*
CCN1c2cc(C(=O)N3CCN(c4ccccc4)CC3)ccc2C(=O)N2CCCCCC21 (centres undefined)	i	0.0%	28.2µM*	-23.2%
CCC(CC)n1c(=O)n(Cc2cc(C(C)C)no2)c2cc(C(=O)O)cnc21	i	2.5%	-22.6%	79.4µM*
O=C(NC1CCCCC1)c1cc(-c2ccc(F)cc2)c2nncn2n1	x	x	-8.2%	u
O=C(NCc1ccccc1)c1ccc2nnc(C3CCCC3)n2c1	x	x	-36.1%[172 µM]	79.4µM*
CC(=O)Nc1cccc(-c2cc(-c3c(C)noc3C)c3cncn3c2)c1	i	-20.4%[70.6 µM]	u	u
O=C(C1CCCN(Cc2cccc(-c3ccsc3)c2)C1)N1CCN(Cc2ccccc2)CC1 (centres undefined)	x	x	39.8µM*	39.8µM*
O=[S+]1([O-])NCC2(CCN(CC3CCCCC3)C2)Nc2ccccc21 (centres undefined)	i	-9.5%	u	u
CCNC(=O)N1CCCCCCNC(=O)[C@@H]2C[C@@H](c3nc(Cc4ccccc4)no3)C[C@@H]21	i	1.6%	i	-4.8%
COCCCn1c(C)cnc1C1CCN(C(=O)c2ccc(C)nc2)C1 (centres undefined)	x	x	-3.6%	-10.2%
O=C(C1CCCC1)N1CCCC(n2cc(-c3nc(-c4ccccc4)no3)nn2)C1 (centres undefined)	u	12.6µM*	u	u
O=c1cc(-c2ccncc2)oc2c(-c3ccccc3F)nccc12	i	12.4%[70.6 µM]	u	u
CSc1ccc(-c2cccc(CN3CCC(NC(=O)c4cccnc4)CC3)c2)cc1	x	x	-9.5%	-15.7%
COCCN1C(=O)[C@@H]2C[C@@H](CN2C2CCCC2)Oc2ccccc21	i	-12.3%[70.6 µM]	u	-30.5%[138 µM]

Screens deposited in PubChem by National Center for Advancing Translational Sciences (NCATS).
